Each structure is given as a SMILES string. About 3,300 (8.5%) of roughly 39,000 compounds were called active. The full list was thinned out, with actives kept by preference.

The test relates to HepG2. In words: cytotoxicity call (relative viability < 0.9). The following applies: 10 µM.
Take `COc1ccc(NC(=O)N(C)C[C@H]2OCCCC[C@H](C)Oc3ccc(NS(=O)(=O)c4ccc(Cl)cc4)cc3C(=O)N([C@@H](C)CO)C[C@@H]2C)cc1`: the cytotoxicity call is “inactive”.
For `C[C@@H]1CN([C@@H](C)CO)C(=O)Cc2cc(NS(=O)(=O)c3cn(C)cn3)ccc2O[C@@H]1CN(C)Cc1ccc(C(=O)Nc2ccccc2N)cc1` the value was “inactive”; for `NS(=O)(=O)C#Cc1ccccc1`, “active”.
With `COc1ccc(CN(C)C[C@H]2Oc3ccc(NC(=O)Nc4cccc5ccccc45)cc3CC(=O)N([C@@H](C)CO)C[C@@H]2C)cc1` the entry was “active”.
For `C[C@@H]1CN([C@@H](C)CO)C(=O)Cc2cc(NC(=O)Nc3cccc4ccccc34)ccc2O[C@@H]1CN(C)Cc1ccc2c(c1)OCO2` the value was “active”; for `C[C@H](CO)N1C[C@H](C)[C@@H](CN(C)C(=O)Nc2ccc(C(F)(F)F)cc2)Oc2ccc(NC(=O)Nc3ccc(C(F)(F)F)cc3)cc2C1=O`, “active”.
As to `C[C@H](CO)N1C[C@H](C)[C@H](CN(C)CC2CC2)Oc2cc(C#Cc3ccccc3F)ccc2S1(=O)=O`, the cytotoxicity call is “active”.
`C[C@@H]1CCCCO[C@@H](CN(C)C(=O)Nc2cccc3ccccc23)[C@@H](C)CN([C@@H](C)CO)C(=O)c2cc(NC(=O)Nc3ccc(C(F)(F)F)cc3)ccc2O1`: the cytotoxicity call was “inactive”.
With `COc1ccc(S(=O)(=O)Nc2cccc3c2O[C@@H](CN(C)C(=O)Nc2cccc4ccccc24)[C@H](C)CN([C@H](C)CO)C3=O)cc1` the entry was “inactive”.
For `C[C@@H]1CN([C@H](C)CO)C(=O)c2cc(NC(=O)Nc3ccccc3)ccc2O[C@@H]1CN(C)S(=O)(=O)c1cn(C)cn1` the value was “inactive”.
For `O=C(O)CNS(=O)(=O)c1ccccc1F` the value was “inactive”; for `C[C@@H]1CCCCO[C@H](CN(C)S(=O)(=O)c2ccccc2)[C@@H](C)CN([C@H](C)CO)C(=O)c2cc(NC(=O)c3ccccc3)ccc2O1`, “inactive”.
With `C[C@H](O)C#Cc1ccc2c(c1)O[C@@H](CN(C)C(=O)C1CCCCC1)[C@H](C)CN([C@H](C)CO)S2(=O)=O`, the cytotoxicity call is “inactive”.
For `C[C@@H]1CN([C@@H](C)CO)C(=O)c2cc(NC(=O)CCC(F)(F)F)ccc2O[C@H]1CN(C)Cc1ccc(Cl)c(Cl)c1` the value was “active”; for `C[C@@H]1CCCCO[C@@H](CN(C)C(=O)CCC(F)(F)F)[C@H](C)CN([C@H](C)CO)C(=O)c2cc(NC(=O)C3CCCCC3)ccc2O1`, “inactive”.
Consider `O=C(OCC(O)CO)c1ccccc1Nc1ccnc2cc(Cl)ccc12` (centres undefined), for which the cytotoxicity call was “inactive”.
For `Cc1ccc(S(=O)(=O)N(C)C[C@@H]2Oc3c(NC(=O)c4cc(C)nn4C)cccc3C(=O)N([C@@H](C)CO)C[C@@H]2C)cc1` the value was “inactive”.
For `C[C@H](CO)N1C[C@H](C)[C@@H](CN(C)Cc2ccc(C(=O)Nc3ccccc3N)cc2)Oc2ccc(NC(=O)NC3CCCCC3)cc2CC1=O` the value was “inactive”; for `COc1ccc(S(=O)(=O)Nc2ccc3c(c2)CC(=O)N([C@H](C)CO)C[C@@H](C)[C@H](CN(C)S(=O)(=O)c2cccs2)O3)cc1`, “inactive”.
With `C[C@H]1CN([C@@H](C)CO)C(=O)c2c(c3ccccc3n2C)-c2ccccc2CO[C@H]1CN(C)Cc1ccccc1` the entry was “inactive”.
For `C[C@@H]1CN([C@@H](C)CO)C(=O)c2cc(NC(=O)NC3CCCCC3)ccc2O[C@@H](C)CCCCO[C@H]1CN(C)Cc1ccc(Cl)c(Cl)c1`, the cytotoxicity call was “active”.
`O=C(O)c1cc2n(n1)CCC2`: the cytotoxicity call is “inactive”.
With `C[C@H]1CCCCO[C@H](CN(C)C(=O)Nc2cccc3ccccc23)[C@@H](C)CN([C@@H](C)CO)C(=O)c2cc(NC(=O)c3ccncc3)ccc2O1` the entry was “inactive”; with `O=C(C[C@H]1CC[C@H]2[C@@H](COC[C@@H](O)CN2C(=O)Nc2ccc(F)cc2)O1)NCCCN1CCOCC1`, “inactive”.
For `Cc1noc(C)c1S(=O)(=O)Nc1cccc2c1O[C@H](CN(C)S(=O)(=O)c1c(C)noc1C)[C@H](C)CN([C@@H](C)CO)C2=O` the value was “inactive”; for `C[C@@H]1CCCCO[C@@H](CN(C)Cc2ccc(Cl)c(Cl)c2)[C@@H](C)CN([C@@H](C)CO)C(=O)c2cc(NC(=O)Nc3ccc4c(c3)OCO4)ccc2O1`, “active”.
With `C[C@@H]1CN([C@@H](C)CO)C(=O)c2cccc(NC(=O)Nc3ccc4c(c3)OCO4)c2O[C@@H]1CN(C)Cc1ccc(C(F)(F)F)cc1` the entry was “inactive”; with `C[C@@H]1CCCCO[C@@H](CN(C)S(C)(=O)=O)[C@@H](C)CN([C@@H](C)CO)C(=O)c2cc(N(C)C)ccc2O1`, “inactive”.
With `C[C@H](CO)N1C[C@H](C)[C@@H](CN(C)Cc2ccc(C(F)(F)F)cc2)Oc2ccc(NC(=O)Nc3ccc4c(c3)OCO4)cc2C1=O`, the cytotoxicity call is “inactive”.
For `CC(C)(C)S(=O)N1Cc2cc(C(=O)Nc3ccc(-c4ccccc4)cc3)nc(-c3cccc(C#CCC4CCCC4)c3)c2[C@@H]1CCO` (some centres undefined) the value was “inactive”; for `C[C@@H]1CCCCO[C@H](CN(C)C(=O)Nc2ccc(C(F)(F)F)cc2)[C@H](C)CN([C@H](C)CO)C(=O)c2cc(NC(=O)Nc3ccc(C(F)(F)F)cc3)ccc2O1`, “inactive”; for `O=C(N/N=C/c1ccc(CO)o1)c1ccccn1`, “inactive”.
With `C[C@@H]1CCCCO[C@@H](CN(C)C(=O)Nc2ccccc2)[C@@H](C)CN([C@@H](C)CO)C(=O)c2cc(NC(=O)c3ccccc3)ccc2O1` the entry was “inactive”; with `O=C1CN(S(=O)(=O)Cc2ccccc2)C[C@H]2[C@H](c3ccc(C#Cc4cccc(F)c4)cc3)[C@H](CO)N12`, “active”.
Regarding `C[C@@H]1CN([C@H](C)CO)C(=O)c2cc(NS(=O)(=O)c3cccs3)ccc2O[C@H]1CN(C)S(=O)(=O)c1cccs1`, the cytotoxicity call was “active”.
For `C[C@@H]1CN([C@H](C)CO)C(=O)c2cc(NS(=O)(=O)c3ccc(Cl)cc3)ccc2O[C@@H](C)CCCCO[C@@H]1CN(C)C(=O)NC1CCCCC1`, the cytotoxicity call was “active”.
With `C[C@@H]1CN([C@@H](C)CO)C(=O)c2cc(NC(=O)Nc3ccc(C(F)(F)F)cc3)ccc2O[C@H]1CN(C)S(=O)(=O)c1ccc(Cl)cc1`, the cytotoxicity call is “active”.
With `COc1ccc(CN(C)C[C@H]2OCCCC[C@H](C)Oc3ccc(NC(=O)Nc4ccccc4)cc3C(=O)N([C@@H](C)CO)C[C@@H]2C)cc1` the entry was “inactive”; with `C[C@H]1CN([C@@H](C)CO)C(=O)c2cccc(NS(=O)(=O)c3ccc(F)cc3)c2O[C@H]1CN(C)S(=O)(=O)c1ccccc1`, “inactive”.
For `COCCOC(=O)N1C(=O)[C@@]2(c3cc(C#CC4=CCCCC4)ccc31)[C@H](C(=O)N1CCc3cc(OC)c(OC)cc3C1)[C@H]1C(=O)O[C@H](c3ccccc3)[C@H](c3ccccc3)N1[C@@H]2c1ccccc1OCCO` the value was “active”.
For `NC(=O)CCC(N)C(=O)O` (centres undefined) the value was “active”; for `Cc1noc(C)c1NC(=O)N(C)C[C@H]1OCCCC[C@@H](C)Oc2ccc(NC(=O)Nc3ccc(C(F)(F)F)cc3)cc2C(=O)N([C@H](C)CO)C[C@@H]1C`, “inactive”; for `C[C@@H]1CCCCO[C@@H](CN(C)S(=O)(=O)c2ccc(Cl)cc2)[C@@H](C)CN([C@@H](C)CO)C(=O)c2cc(NC(=O)Nc3ccccc3)ccc2O1`, “inactive”.
Regarding `C[C@H](CO)N1C[C@H](C)[C@H](CN(C)C(=O)c2ccccc2)OCCCC[C@H](C)Oc2ccc(NC(=O)Nc3cccc4ccccc34)cc2C1=O`, the cytotoxicity call is “inactive”.
With `N[C@H](C(=O)O)c1cc(O)cc(O)c1` the entry was “inactive”; with `C[C@@H]1CN([C@@H](C)CO)C(=O)c2cc(NC(=O)Nc3ccc(F)cc3)ccc2O[C@@H](C)CCCCO[C@H]1CN(C)C(=O)CCCN(C)C`, “inactive”; with `C[C@@H]1CN([C@@H](C)CO)C(=O)c2cccc(NC(=O)Nc3ccc(C(F)(F)F)cc3)c2O[C@H]1CN(C)Cc1ccc(-c2ccccc2)cc1`, “inactive”.
For `C[C@H]1CN([C@@H](C)CO)C(=O)c2cccc(NS(=O)(=O)c3ccc(Cl)cc3)c2O[C@@H]1CN(C)C(=O)Nc1cccc2ccccc12` the value was “inactive”; for `Cc1ccc(S(=O)(=O)N(C)C[C@@H]2Oc3ccc(NS(=O)(=O)c4c(C)noc4C)cc3CC(=O)N([C@@H](C)CO)C[C@H]2C)cc1`, “inactive”; for `O=C([C@H]1CCCCN1)N1CCCC1`, “inactive”.
With `CCCNC(=O)N[C@@H]1CC[C@H](CC(=O)N2CCN(C)CC2)O[C@H]1CO` the entry was “inactive”.
Regarding `O=C(C[C@@H]1C=C[C@@H](NC(=O)CN2CCOCC2)[C@@H](CO)O1)NCCc1ccccc1`, the cytotoxicity call was “inactive”.
With `Cc1cc(C(=O)Nc2cccc3c2O[C@H](CN(C)Cc2ccncc2)[C@@H](C)CN([C@H](C)CO)C3=O)n(C)n1` the entry was “inactive”.
With `C[C@@H]1CN([C@@H](C)CO)C(=O)Cc2cc(NS(=O)(=O)c3ccccc3)ccc2O[C@@H]1CN(C)Cc1ccc(-c2ccccc2)cc1` the entry was “active”; with `C[C@@H]1CCCCO[C@H](CN(C)Cc2ccccc2)[C@H](C)CN([C@H](C)CO)C(=O)c2cc(NC(=O)Nc3ccc(C(F)(F)F)cc3)ccc2O1`, “active”; with `O=C(C[C@H]1C[C@H]2c3cc(NS(=O)(=O)c4ccc(F)cc4)ccc3O[C@H]2[C@H](CO)O1)NCc1ccccc1`, “inactive”.
With `COc1ccc(NC(=O)N(C)C[C@H]2OCCCC[C@@H](C)Oc3ccc(NC(=O)c4ccccc4)cc3C(=O)N([C@@H](C)CO)C[C@@H]2C)cc1` the entry was “inactive”; with `C[C@@H]1CN([C@@H](C)CO)C(=O)c2cc(NC(=O)Nc3cccc4ccccc34)ccc2O[C@H]1CN(C)C(=O)Nc1cccc2ccccc12`, “inactive”.
As for `COc1ccc(S(=O)(=O)N(C)C[C@H]2Oc3ccc(NS(=O)(=O)c4cccs4)cc3C(=O)N([C@@H](C)CO)C[C@@H]2C)cc1`, the cytotoxicity call is “inactive”.
For `C[C@H](CO)N1C[C@H](C)[C@@H](CN(C)Cc2ccc(Cl)c(Cl)c2)Oc2ccc(NC(=O)CCC(F)(F)F)cc2CC1=O` the value was “inactive”; for `C[C@@H]1CN([C@H](C)CO)C(=O)c2cc(NS(=O)(=O)c3ccc(F)cc3)ccc2O[C@@H](C)CCCCO[C@@H]1CN(C)C(=O)Cc1ccccc1`, “inactive”.
In the case of `COCCNC(=O)C[C@H]1C[C@@H]2c3cc(NS(C)(=O)=O)ccc3O[C@@H]2[C@@H](CO)O1`, the cytotoxicity call is “inactive”.
With `C[C@@H]1CN([C@H](C)CO)C(=O)c2cccc(NC(=O)c3cnccn3)c2O[C@@H]1CN(C)S(=O)(=O)c1cccs1` the entry was “inactive”.
For `O=C1N[C@@H](Cc2c[nH]c3ccccc23)COC(=O)[C@@H](Cc2ccc(F)cc2)CCC=CC[C@H]1CC(=O)N(CCO)Cc1ccccc1` the value was “inactive”.
